# Screening results deposited in PubChem by National Center for Advancing Translational Sciences (NCATS).
# Shiga toxin inh = Shiga toxin inhibition. 290,000 compounds, 9.2% hits. AID 2315. inhibition, % at 38.7 µM. Vero cells, Shiga toxin protein synthesis inhibition reporter; in the data active means inhibition mostly above about 28%, no sharp cut-off; inactive means mostly below about 43%; further: 0% is about no effect
# NS1 function inh = influenza NS1 inhibition; Potency, µM (top dose mostly 46.1 µM), for the others: top-dose activity, positive = more growth; 270,000 compounds, 0.4% hits; AID 2326; calls by dose curve; further: potency means the concentration at half of the fitted maximal effect; actives are rising curves; nearly all actives have a fitted effect of over 50% in size
#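 OD600 was taken as the measure of yeast growth restored by compound in an NS1-expressing S. cerevisiae strain. Cells had been washed out of glucose medium and diluted 1:100 into galactose -URA medium, pH 6.0.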
# Sm TGR inh = blocks Schistosoma mansoni thioredoxin glutathione reductase. Q962Y6. 360,000 compounds, 3% hits. purified TGR, DTNB reduction, TNB absorbance 405 nm. Potency, µM (doses to about 114 µM), for inactives: at the top dose activity change, negative = inhibition, hits mostly inhibitors; further: potency means the concentration at half of the fitted maximal effect; on the % scale 0 is the no-effect control and ±100 the full control effect; nearly all actives have a fitted effect of over 60% in size
#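 Kinetic colorimetric format: TGR-catalysed, NADPH-driven DTNB reduction monitored via TNB absorbance. Enzyme dispensed at 20 nM; compound exposure 15 min at room temperature before reaction start.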
# Pf growth 96h = P. falciparum growth inhibition at 96 hour, primary screen for plastid delayed-death inhibitors; 320,000 compounds, 6.9% hits; P. falciparum luciferase reporter growth, 96 h; Potency, µM (titrated, usually from 28.7 µM), for inactives: top-dose activity change, negative = inhibition, hits mostly inhibitors; further: potency means the concentration at half of the fitted maximal effect; on the % scale 0 is the no-effect control and ±100 the full control effect
#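 Readout is luminescence from an integrated firefly luciferase in P. falciparum. Red cells, 2% hematocrit and 0.05% parasitemia final, were cultured with compound through two parasite generations (96 hours) at 37 C, 5% CO2.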
# CHX counter = counter-screen for Shiga toxin inhibitors: cycloheximide protein synthesis inhibition; cell reporter, cycloheximide protein synthesis inhibition counterscreen; max response, %; 300,000 compounds, 12% hits; AID 2314; in the data active means max response mostly above about 13%, no sharp cut-off; inactive means mostly below about 14%; further: read at 38.3 µM for the half of the compounds with a filed dose; 0% is about no effect
# Pf growth 48h = inhibits P. falciparum growth in the first generation, 48 h; P. falciparum luciferase growth in erythrocytes, 48 h; 310,000 compounds, 5.9% hits; Potency, µM (titrated, usually from 28.7 µM), inactives show at the highest dose activity change, negative = inhibition, actives largely listed as inhibitors; further: potency means the concentration at half of the fitted maximal effect; on the % scale 0 is the no-effect control and ±100 the full control effect
#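 Compounds are pin-transferred into medium, infected erythrocytes (2% hematocrit, 0.1% parasitemia final) are added, and plates sit one parasite generation at 37 C in 5% CO2. Detection reagent is then added and luminescence measured.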
# Numbers without * were called inactive; i = inactive; ? = inconclusive; nt = no result shown; [ ] = another dose, or the depositor's remark. Sampled rows, rich in hits. Any-hit rate of the full collection: about 21%. Unless noted, the call rests on the fitted dose curve; in most records, active means well fitted curve in the direction sought with a large enough effect; inconclusive means small, poorly fitted or top-dose-only effect, or another doubt; inactive means no such curve, though single readings can be large; an effect the other way counts as inactive or inconclusive.
SMILES,Shiga toxin inh,NS1 function inh,Sm TGR inh,Pf growth 96h,CHX counter,Pf growth 48h
Cc1cc(C)n(-c2ccc(C(=O)Nc3cccc(S(=O)(=O)N4CCCC4)c3)cc2)n1,-13,nt,4%,10µM*,-1,-32%
O=C(Nc1ccccc1)OCCOc1ccccc1,61*,-15%,12%[11.4 µM],nt,32*,nt
CC(C)(C)NC(=O)CN(C(=O)CNC(=O)c1cccs1)c1ccc2c(c1)OCCO2,-3,-3%,0%,?,-2,?
COc1cccc(N2CC(C(=O)Nc3nnc(SCCC4OCCO4)s3)CC2=O)c1 (centres undefined),-8,22%,14%,9.3µM*,2,-21%
COc1cc(/C=N/N(C)C)cc(Br)c1O,18,-1%,-19%,0%,10,45%
CCc1nnc(NC(=O)CSCc2cc(=O)c3ccc(C)cc3[nH]2)s1,nt,nt,-6%,nt,nt,nt
NS(=O)(=O)c1cccc(NC(=O)COC(=O)Cc2ccc(Cl)cc2)c1,-5,nt,3%,8%,1,19%
CC1CC(C)CN(C(=O)c2cc3ccccc3o2)C1 (centres undefined),nt,nt,0%,-81%,nt,?
COc1ccc(CNC(=O)c2ccc(NC(=O)C3CCCO3)cc2)cc1 (centres undefined),26*,0%,0%,23%,9,23%
COc1ccc(Cl)cc1NC(=O)c1cc2c(=O)n3ccccc3nc2s1,nt,nt,7%,nt,nt,nt
Cc1noc(C)c1COC(=O)c1ccc(N(C)C)cc1,38,nt,9%,205%,14,55%
COc1cccc(-n2nc(C#N)c(Cl)cc2=O)c1,-21,2%,2.5µM*,-4%,-6,0%
O=C(Nc1cccc(O)c1)c1ccc([N+](=O)[O-])cc1Cl,61*,nt,1%,-25%,32*,272%
S=C(Nc1cccc2ccccc12)NN1CCOCC1,33,4%,4%,?,12,-10%
Cc1cc(NC(=O)CSc2nnc(-c3ccco3)n2C)no1,nt,nt,-28%,6%,nt,?
CCCCN(CC)CCNC(=O)Cn1cnc2sc(C)c(S(=O)(=O)N3CCN(c4ccccc4OC)CC3)c2c1=O,nt,nt,2%,nt,nt,nt
O=C(Nc1ccncc1)c1ccc(Cl)c(Cl)c1,28,-63%,-1%,2.9µM*,13,?
O=C(Nc1cccc([N+](=O)[O-])c1)C1CC(=O)N(C2CCCCC2)C1 (centres undefined),7,5%,-11%,16%,-4,33%
CCc1ccc(S(=O)(=O)O)cc1,-19,nt,nt,-15%,-7,-13%
Cc1ccc(/C=C/c2nc3ccccc3c(=O)n2CCc2ccccc2)cc1,23,-5%,1%,?,9,-19%
COc1ccc2[nH]c(=O)c(CNc3ccc(C)cc3C)cc2c1,70*,2%,13µM*,10%,30*,26%
CCCCNc1ccc(S(=O)(=O)c2cccc([N+](=O)[O-])c2)cc1[N+](=O)[O-],-8,11%,-3%,237%,1,-26%
COc1ccc2c(c1OC)C(=O)N(c1cccc(NC(C)=O)c1)C2,28,7%,-2%,41%,23*,64%
CCOc1ccc(OCC)c(NC(=O)CN2CCN(CC(=O)NC(C)C)CC2)c1,-16,2%,-2%,13µM*,-4,-53%
O=C(N/N=C/c1cccc(C(F)(F)F)c1)c1ccccc1O,121*,-19%,13%,?,30*,0%
SMILES,Shiga toxin inh,NS1 function inh,Sm TGR inh,Pf growth 96h,CHX counter,Pf growth 48h
Cc1nn(CC(O)CN2c3ccccc3Sc3ccccc32)c(C)c1Br (centres undefined),15,-81%,7%,2.6µM*,6,nt
O=C(CCc1ccccc1)N1CCN(c2ccc(F)cc2)CC1,-14,-9%,nt,0%,0,-5%
COc1ccc(-n2cc(-c3ccccc3)nc2SCC(=O)Nc2ccccc2C)cc1,nt,nt,9%,nt,nt,nt
CC(=O)N(/N=C1\Sc2ccccc2C1=O)c1ccccc1C,91*,-50%,11%,7%,68*,25%
COc1ccccc1NC(=O)COc1coc(CN2CCN(c3ccccc3)CC2)cc1=O,nt,nt,-13%,?,nt,13µM*
CCNS(=O)(=O)c1ccc(CCC(=O)Nc2ccc3c(c2)OCO3)cc1,13,14%,-15%,-31%,-1,0%
COc1ccc(-c2nc3ccc(C)cn3c2Nc2ccc3c(c2)OCO3)cc1,nt,nt,-25%,nt,nt,nt
Cc1cccc(/C=N/NC(=O)c2ccc3c(c2)OCCO3)c1O,55*,-73%,1%,?,14,0%
Cc1cccc(C)c1OCC(=O)N(Cc1ccccc1F)C1CCS(=O)(=O)C1 (centres undefined),nt,nt,0%,nt,nt,nt
O=C(N/N=C/c1c(O)n(-c2cccc3ccccc23)c(=O)[nH]c1=O)c1ccncc1,39,-6%,14µM*,51%,1,10%
Cn1c(-[n+]2c(-c3ccccc3)cc(-c3ccccc3)cc2-c2ccccc2)nc2c([N+](=O)[O-])cccc21,-6,-30%,-6%,?,-3,12µM*
COC(=O)[C@@H]1C[C@@]2(O)[C@H](O)[C@H](O)[C@H](O)C[C@H]2N1Cc1ccccc1OS(=O)(=O)c1ccc(C)cc1,20,-8%,-7%,52%,-5,0%
CC(C)(C)c1ccc(OCCOCCn2cnc3ccccc3c2=O)cc1,55,-8%,6%,41%,35*,-17%
O=C(N/N=C/c1cc([N+](=O)[O-])ccc1Cl)c1ccc2nc[nH]c2c1,-14,-12%,2%,51%,-1,?
C=CCOc1ccc(/C=N/N2C(=O)C(CC(=O)Nc3ccc(F)cc3F)SC2=NC)cc1 (centres undefined),30*,?,-15%,?,21*,?
CCOC(=O)c1cc2[nH]c3ccccc3c2[n+](-c2ccc([N+](=O)[O-])cc2)c1N,-6,-2%,1%,?,-2,3.7µM*
CCCCC(=O)c1ccc(O)cc1,42,6%,-17%,nt,15*,32%
COc1ccc2oc(=O)c(-c3ccccc3C(=O)N3CCOCC3)cc2c1,-3,7%,-10%,50%,-2,-4%
CC[C@@H](C)[C@H](NC(=O)OC(C)(C)C)c1nnc(S(=O)(=O)Cc2cc(C)ccc2C)o1,5,-185%,2.8µM*,3%,18*,3%
C/C(=N\Nc1cccc2ccccc12)c1c(O)n(Cc2ccccc2)c(=O)[nH]c1=O,-4,22%,13µM*,?,1,15µM*
COC(=O)C1=C(C)NC(C)=C(C(=O)OCC2CCCO2)C1c1ccc(Cl)c([N+](=O)[O-])c1 (centres undefined),-9,-58%,5%,?,5,?
CN(C)c1ccc(/C=C2\SC(N3CCCCC3)=NC2=O)cc1,nt,-9%,-16%,4.1µM*,41*,52%
Cc1ccc(NC(=O)Nc2nc3ccc(S(C)(=O)=O)cc3s2)cc1,nt,nt,-4%,?,nt,?
CCC(NC(=O)c1ccccc1NC(=O)c1ccccc1)C(=O)OC (centres undefined),-16,-61%,26%,29%,-4,2.1µM*
Cc1ccc(N2CCN(c3nc4ccc(C)cc4n4nnnc34)CC2)c(C)c1,nt,nt,8%,nt,nt,nt
